# Efa HMGR inh – blocks class II HMG-CoA reductase of Enterococcus faecalis; hit rate 0.41% among 190,000; inhibition, % at 10 µM; purified E. faecalis HMGR, NADPH absorbance 340 nm kinetic;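 active = inhibition above a set limit, the median over all tested compounds plus 3 SD, cut at about 9.5% in these data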;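 note: enzyme runs in reverse so mevalonate oxidation gives rising NADPH absorbance; 0% = complete reaction with DMSO and 100% = background rate lacking mevalonate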
# Furin inh – inhibitors of human furin; P09958; purified furin, fluorogenic substrate cleavage; inhibition, % at 20 µM or 30 µM; hit rate 0.061% among 220,000; in the data active = inhibition above about 25%
# PGE2 EP2 inh – inhibitors of human EP2 prostaglandin E2 receptor; P43116; C6 glioma cells expressing human EP2, cAMP TR-FRET; cells stimulated with saturating PGE2; inhibition, % at 25 µM; hit rate 0.52% among 260,000;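 active = percent inhibition above 40 after rounding to a whole number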;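 note: rat C6 glioma host cells with rolipram phosphodiesterase inhibitor present; the protocol text gives 20 µM as final concentration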
# Target sequence (P43116 whole entry, looked up): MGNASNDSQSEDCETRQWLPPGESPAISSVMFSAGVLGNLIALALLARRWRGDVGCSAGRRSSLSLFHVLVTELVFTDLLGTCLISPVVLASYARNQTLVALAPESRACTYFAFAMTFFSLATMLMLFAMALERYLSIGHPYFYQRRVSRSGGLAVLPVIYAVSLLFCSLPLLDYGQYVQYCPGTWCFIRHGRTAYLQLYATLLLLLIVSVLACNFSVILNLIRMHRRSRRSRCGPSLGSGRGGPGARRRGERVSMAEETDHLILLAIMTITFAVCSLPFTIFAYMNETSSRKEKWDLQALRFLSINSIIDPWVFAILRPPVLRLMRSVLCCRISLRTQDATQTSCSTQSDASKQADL
# EP2 mod – EP2 receptor (human) modulation; P43116; EP2-expressing cells, cAMP HTRF FRET, PGE2 co-stimulation; induction, % at 25 µM; hit rate 0.83% among 260,000; AID 940;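 active = compounds whose cAMP rise, as percent of the full-agonist control response, exceeds 60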;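 note: rat C6 glioma line stably carrying human EP2 under a CMV promoter; the protocol text gives 20 µM as final concentration; 100% = response of wells given 1 µM PGE2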
# Calpain2 inh – calpain II (pig) inhibition; purified calpain II, fluorogenic peptide substrate, 30 min; inhibition, % at 16 µM; hit rate 0.37% among 220,000; AID 1236;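 active = inhibition above about 50%, limit read from the data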
# * hit, by the source's call; i = inactive; x = not tested or not shown; ! = not active in a repeat. Only some compounds are listed: those with a hit (about 1.9% of all), similar ones and a draw of the others.
SMILES,Efa HMGR inh,Furin inh,PGE2 EP2 inh,EP2 mod,Calpain2 inh
Cc1cc(Cl)nc2ccc(Cc3ccc4nc(Cl)cc(C)c4c3)cc12,x,-18.0,41.6*!,-12.7,-44.2
CCN(C(=O)CCCl)c1nc(-c2ccc(F)cc2)cs1,x,x,9.7,27.7,x
CCNc1ccc(S(=O)(=O)C(F)(F)F)cc1NC(=O)C12CCC(CC1)C2,-0.3,-14.3,76.0*,-4.0,25.4
O=C(/C=C/c1ccccc1)c1ccc(O)cc1O,x,x,11.1,-7.6,x
CCc1ccc(OCc2n[nH]c(=S)n2Cc2ccccc2)cc1,2.2,-12.3,4.4,31.1,53.8*
COc1ccc2[nH]c3c(C)c4ccncc4c(C)c3c2c1,x,-8.7,87.4*,-45.8,-25.3
Cc1cc(NC(=O)c2ccc(C)s2)n(-c2nc3ccccc3[nH]2)n1,-5.0,-31.3,10.3,62.7*,-23.6
c1ccc(CCNc2ccnc3cc4ccccc4cc23)cc1,-2.5,-59.4,57.5*,-83.2,i
Nc1ccc(N2C(=O)c3ccccc3C2=O)c(Cl)c1,x,x,11.5,-2.2,x
CCn1c(=O)oc2cc(S(=O)(=O)N3CCCC(c4ccccc4)C3)c(Cl)cc21 (stereo not drawn),x,x,3.8,-70.0,x
COc1ccc(OC)c(NC(=O)CSc2nnc3c(C)cc4ccc(OC)cc4n23)c1,x,x,7.2,-23.7,x
Cc1cc(C)c2[nH]c(=O)c(CN(Cc3ccco3)C(=O)NC3CCCCC3)cc2c1,x,x,6.4,27.3,x
C/C(Cl)=C/CSc1nc2c(c(=O)n(C)c(=O)n2C)n1Cc1ccc(F)cc1,x,x,12.1,41.8,x
Cc1ccc(S(=O)(=O)Oc2cc(S(=O)(=O)O)cc3cc(S(=O)(=O)O)cc(N)c23)cc1,x,x,60.8*,31.8,x
CCCNS(=O)(=O)c1cc(-c2nnc3c4ccccc4c(C)nn23)ccc1OC,x,x,10.1,9.2,x
Nc1c(S(=O)(=O)c2cccs2)c2nc3ccccc3nc2n1/N=C/c1cccc(O)c1,-0.5,-0.9,40.9*,-7.1,-161.5
O=C(CSc1nnc(-c2ccccc2)o1)N(C1CCCCC1)C1CCCCC1,x,x,15.9,76.3*,x
Cc1ccc(S(=O)(=O)NCc2c(Cl)cccc2Oc2ccccc2)cc1,x,-14.4,10.0,68.6*,23.1
Cc1ccnc(N/N=C/c2ccccc2)n1,-0.8,-11.1,8.5,-2.3,-22.5
CCCCCCN1C=CC=C/C1=C/C=C(C#N)C#N,-1.0,30.0*,14.2,31.9,1.4
COc1ccc(NC(=O)CCC2CCCC2)cc1OC,-4.2,-7.4,14.5,22.3,-3.9
COc1ccc(NC(=O)CSc2nnc(Cn3nnc4ccccc43)n2C)c(OC)c1,x,x,2.4,-3.7,x
O=C1c2ccccc2C(=O)N1CCc1csc(-c2cccc(Cl)c2)n1,-8.0,-18.1,6.6,-21.7,58.6*
O=C(CN1CCOCC1)Nc1sc2c(c1C(=O)c1cccc(F)c1)CCC2,x,x,10.4,68.3*,x
COc1ccc(S(=O)(=O)N2CCCC(C(=O)Nc3cccc(C)c3)C2)cc1Cl (stereo not drawn),x,x,10.0,-47.7,x
SMILES,Efa HMGR inh,Furin inh,PGE2 EP2 inh,EP2 mod,Calpain2 inh
CCOC(=O)c1cccc(NC(=O)CSc2nnc3c(C)cc4cc5c(cc4n23)OCO5)c1,x,x,48.1*,2.8,x
CC(C)NC(=O)C1CCCN1S(=O)(=O)c1ccc(Cl)cc1 (stereo not drawn),x,x,13.8,8.2,x
Cc1cccc2cc(CN(C(=O)c3ccco3)C3CCCCC3)c3nnnn3c12,x,x,10.2,31.9,x
CCc1ccc(C2C(C(C)=O)=C(O)C(=O)N2CC(=O)OC)cc1 (stereo not drawn),x,x,16.8,2.3,x
Cc1noc(C)c1COC(=O)COc1cccc2c1OC(C)(C)C2,-5.3,-23.3,10.3,64.8*,16.1
COc1ccc(C(O)CN2CCCC(O)(c3ccccc3OC)C2)cc1 (stereo not drawn),x,x,9.5,2.8,x
CC(C)C[C@H](NC(=O)c1[nH]cnc1C(=O)N[C@@H](C)c1ccccc1)C(=O)OCc1ccccc1,x,4.7,5.7,25.5,56.2*
CCOc1ccc(S(=O)(=O)N(C)CCO)cc1-c1nc2c(C(C)(C)C)nn(C)c2c(=O)[nH]1,24.9*,-14.8,x,0.8,-9.1
COc1ccc2c(-c3ccccc3)cc(SC(C)C(N)=O)nc2c1 (stereo not drawn),0.5,-11.3,12.5,62.2*,5.0
COc1ccc(/C=N/Nc2nc(Nc3ccccc3)nc(N3CCCC3)n2)cc1,11.2*,-26.8,7.4,-26.8,-17.5
COc1ccc(-c2cc(-c3ccc(O)cc3)nc(N)c2C#N)cc1OC,-4.9,-21.9,40.2*!,-11.1,-208.2
COC(=O)c1scc(C)c1NC(=O)Nc1ccccc1,-2.0,-14.1,12.2,23.2,24.7
CC(=O)N(CC(=O)Nc1nn(-c2ccccc2)nc1C(N)=O)Cc1ccccc1,-4.5,-17.7,0.6,-13.9,-63.8
COCCNC(=O)CN(CC1CCCO1)C(=O)CCC(=O)Nc1ccccn1 (stereo not drawn),0.0,-2.3,13.4,27.2,-22.1
CCCc1nn(CC(=O)N2CCC(C(N)=O)CC2)c(=O)c2cc3ccsc3n12,x,x,x,-16.1,x
COC(=O)c1scc(C)c1N/N=C(\C)c1ccc(F)cc1,2.9,-21.5,3.7,60.6*,-160.6
Cc1ccc(C)c(N(CC(=O)NC(C)(C)C)C(=O)CCC(=O)Nc2ccccn2)c1,x,x,14.3,11.0,x
COc1cc(N)ccc1-c1ccc(CO)o1,x,x,17.8,-42.7,x
CCOc1ccc(N2C(=O)NC(=O)/C(=C\c3ccc(-c4ccc(S(N)(=O)=O)cc4)o3)C2=O)cc1,x,x,6.3,-84.8,x
CC1=NOC(=O)/C1=C\c1ccc(-c2ccc(Br)cc2C(=O)O)o1,-0.1,16.0,5.6,7.1,23.3
C[C@H]1CCC/C=C\[C@@H]2C[C@H](OC(=O)CN(C)C)C[C@H]2[C@@H](O)/C=C\C(=O)O1,x,x,46.5*,-1.3,x
COc1ccccc1Nc1nc2ccc(C)cc2cc1C#N,-1.2,-15.2,x,61.4*,-48.7
CCC(C)(C)n1nnnc1C(c1cccnc1)N1CCC(Cc2ccccc2)CC1 (stereo not drawn),4.3,-12.6,6.3,-31.1,28.8
CCN(CC)c1ccc(N2C(=O)C3CCCCC3C2=O)cc1[N+](=O)[O-] (stereo not drawn),2.7,-11.7,10.5,-10.3,26.5
Cc1cc(-c2sccc2Br)nc(-n2cccc2)n1,3.4,-16.2,15.5,64.6*,11.6
SMILES,Efa HMGR inh,Furin inh,PGE2 EP2 inh,EP2 mod,Calpain2 inh
C/C(=N/NC(=O)c1cc(-c2cccc([N+](=O)[O-])c2)n[nH]1)c1ccc(Cl)cc1,-5.6,-5.5,8.9,1.7,68.2*
CN1C2=C(C(=O)CCC2)C(c2cccc3ccccc23)C2=C1CCCC2=O,x,x,12.5,-48.6,x
Cn1c(=O)c2c(nc(NC3CCCCC3)n2CCCc2ccccc2)n(C)c1=O,x,x,14.7,31.5,x
COc1ccc(Nc2nc3ccccc3nc2-n2nc(C)cc2C)cc1,-2.5,-5.3,9.5,65.3*,-18.4
O=C(NCc1ccccc1)C1(c2cccc(F)c2)CCCC1,-6.9,-15.0,11.7,20.3,37.0
Cc1ccc(S(=O)(=O)Nc2cc(C)c3oc(=O)sc3c2)cc1,x,x,15.8,-2.1,x

# High-throughput results (PubChem BioAssay)
